# Experimental data: PubChem BioAssay
# The source made the active and inactive calls.
# Tests used:
# [1] = small molecules captured by biotinylated probe aFSTL3 – biochemical, small-molecule microarray, fluorescence 635/667, stem cell growth factor project, primary screen (AID 1064); conditions: higher = more signal;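 further: measures binding of the biotinylated anti-FSTL3 antibody to printed compounds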
# [2] = binders from COS7 lysate, DM2A8 probe, primary screen, torsin A project, cell lysate, small-molecule microarray, fluorescence 635/667 (AID 1065); conditions: higher = more signal, COS7 lysate expressing mutant human TOR1A
# [3] = small molecules captured by biotinylated probe aFGF2 – biochemical, small-molecule microarray, fluorescence 635/667, stem cell growth factor project, primary screen (AID 1067); conditions: higher = more signal;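 further: measures binding of biotinylated aFGF2 protein to printed compounds on slides; z-score merges feature fluorescence and signal-to-noise across triplicate slides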
# [4] = small molecules captured by biotinylated probe aFGF10 – biochemical, small-molecule microarray, fluorescence 635/667, stem cell growth factor project, primary screen (AID 1071); conditions: higher = more signal;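 further: score merges 667 nm spot intensity and signal to noise from triplicate slides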
# [5] = target: Neurogenic locus notch homolog protein 2 (Homo sapiens) (UniProt Q04721); experiment: small molecules binding Notch2 protein – biochemical, small-molecule microarray, 635 nm fluorescence, stem cell growth factors, primary screen (AID 1073); conditions: higher = more signal
# [6] = target: Pro-neuregulin-1, membrane-bound isoform (Homo sapiens) (UniProt Q02297); experiment: small molecules binding neuregulin-1 protein – biochemical, small-molecule microarray, fluorescence 635/667, psychiatric disease protein project, primary screen (AID 1075); conditions: NRG1 binding, 635 nm fluorescence, higher = more signal;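 further: score combines 667 nm spot fluorescence with signal to noise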
# [7] = tested on: Neuregulin-1 EGF-like domain; experiment: small molecules binding NRG1 EGF domain – biochemical, small-molecule microarray, 635 nm fluorescence, primary screen (AID 1081); conditions: higher = more signal;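 further: binding of the protein to compounds printed on small-molecule microarray slides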
# [8] = FRG1 expression reporter modulators in myotubes – cell-based, C2C12 myotubes, firefly/Renilla luciferase, luminescence, FRG1 inhibition for FSHD, primary screen (AID 1084); conditions: FRG1 promoter luciferase, higher = more signal, called active from +8 up or from −8 down
# [9] = small molecules captured by biotinylated probe aFST – biochemical, small-molecule microarray, fluorescence 635/667, stem cell growth factor project, primary screen (AID 1086); conditions: higher = more signal;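 further: score merges 667 nm fluorescence with signal-to-noise of each printed compound spot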
# [10] = binders of probe aHhip on microarray, primary screen, stem cell growth factor project, biochemical, small-molecule microarray, fluorescence 635/667 (AID 1087); conditions: higher = more signal;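 further: score merges spot fluorescence at 667nm with spot signal to noise ratio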
# [11] = tested on: PRMT1 (protein arginine N-methyltransferase 1); experiment: small molecules binding arginine methyltransferase PRMT1 – biochemical, small-molecule microarray, 635 nm fluorescence, primary screen (AID 1088); conditions: higher = more signal;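 further: binding of Prmt1 protein to compounds spotted on small-molecule microarray slides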
# [12] = growth effects on S. cerevisiae YJM789 – YJM789 clinical isolate, OD600, 24 h, basal, primary screen (AID 1089); conditions: higher = more signal, called active from +8 up or from −8 down;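 further: growth of clinical yeast isolate S. cerevisiae YJM 789 seeded 1000 cells per well; test concentration not given here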
# [13] = S. pombe growth modifiers, basal conditions – strain 972, OD600, 24 h, no modulator, primary screen (AID 1090);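 further: basal condition with compound alone and no growth modifier present; test concentration not given here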; conditions: S. pombe 972 growth, higher = more signal, called active from +8 up or from −8 down
# [14] = budding yeast growth modifiers under rapamycin – strain BY4716, OD600, 96 h, primary screen (AID 1091); further: test concentration not given here; conditions: S. cerevisiae BY4716 + rapamycin, higher = more signal, called active from +8 up or from −8 down
# [15] = target: Torsin-1A-interacting protein 2 (Homo sapiens) (UniProt Q8NFQ8); experiment: small molecules binding lysate-expressed LULL1 – cell lysate, human LULL1 lysate, 635/667 nm fluorescence, primary screen (AID 1092); conditions: small-molecule microarray, hLULL1 lysate binding, 635 nm fluorescence; higher = more signal;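 further: probe is lysate of COS7 cells overexpressing human LULL1; score merges per-feature 667 nm fluorescence with signal-to-noise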
# [16] = optical density change of DRC41 E. coli – strain DRC41, OD650, 24 h, E. coli filamentation project, primary screen (AID 1093);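 further: MC1000 strain lacking acrAB efflux and sulA so SOS filamentation is blocked; test concentration not given here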; conditions: E. coli DRC41 growth, higher = more signal, called active from +8 up or from −8 down
# [17] = probe aLefty2 binding to arrayed compounds – biochemical, biotinylated probe, 635/667 nm fluorescence, primary screen (AID 1094); conditions: small-molecule microarray, higher = more signal;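 further: score merges spot fluorescence near 667 nm with spot signal-to-noise ratio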
# [18] = tested on: Noggin (protein binding on small-molecule microarray); experiment: small molecules binding Noggin protein – biochemical, 635/667 nm fluorescence, primary screen (AID 1095); conditions: 635 nm fluorescence, higher = more signal;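 further: score merges 667 nm feature fluorescence with signal to noise over triplicate slides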
# [19] = target: Neurogenic locus notch homolog protein 3 (Homo sapiens) (UniProt Q9UM47); experiment: small molecules binding NOTCH3 protein – biochemical, 635/667 nm fluorescence, primary screen (AID 1096); conditions: small-molecule microarray, 635 nm fluorescence, higher = more signal
# [20] = probe aEGFR binding to arrayed compounds – biochemical, biotinylated probe, 635/667 nm fluorescence, primary screen (AID 1097); conditions: small-molecule microarray, higher = more signal;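 further: probe is a biotinylated anti-EGFR antibody binding compounds printed on slides; score combines fluorescence near 667 nm and signal to noise of each spot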
# Chain of Torsin-1A-interacting protein 2 (Homo sapiens) (Q8NFQ8 whole entry, looked up): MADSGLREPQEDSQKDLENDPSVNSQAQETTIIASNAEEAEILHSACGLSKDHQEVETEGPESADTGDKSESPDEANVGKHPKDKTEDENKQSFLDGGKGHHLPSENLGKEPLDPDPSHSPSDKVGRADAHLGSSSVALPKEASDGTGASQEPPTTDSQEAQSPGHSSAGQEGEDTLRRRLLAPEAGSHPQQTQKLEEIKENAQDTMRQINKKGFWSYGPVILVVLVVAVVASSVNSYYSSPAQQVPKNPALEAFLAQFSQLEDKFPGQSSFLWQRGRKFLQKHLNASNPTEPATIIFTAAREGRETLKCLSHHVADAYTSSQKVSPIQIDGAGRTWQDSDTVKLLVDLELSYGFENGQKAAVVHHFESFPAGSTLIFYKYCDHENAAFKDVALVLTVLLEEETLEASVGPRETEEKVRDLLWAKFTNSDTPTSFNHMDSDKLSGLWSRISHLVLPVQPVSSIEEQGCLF
# Chain of Pro-neuregulin-1, membrane-bound isoform (Homo sapiens) (Q02297 whole entry, looked up, the tested form may be a part, canonical isoform): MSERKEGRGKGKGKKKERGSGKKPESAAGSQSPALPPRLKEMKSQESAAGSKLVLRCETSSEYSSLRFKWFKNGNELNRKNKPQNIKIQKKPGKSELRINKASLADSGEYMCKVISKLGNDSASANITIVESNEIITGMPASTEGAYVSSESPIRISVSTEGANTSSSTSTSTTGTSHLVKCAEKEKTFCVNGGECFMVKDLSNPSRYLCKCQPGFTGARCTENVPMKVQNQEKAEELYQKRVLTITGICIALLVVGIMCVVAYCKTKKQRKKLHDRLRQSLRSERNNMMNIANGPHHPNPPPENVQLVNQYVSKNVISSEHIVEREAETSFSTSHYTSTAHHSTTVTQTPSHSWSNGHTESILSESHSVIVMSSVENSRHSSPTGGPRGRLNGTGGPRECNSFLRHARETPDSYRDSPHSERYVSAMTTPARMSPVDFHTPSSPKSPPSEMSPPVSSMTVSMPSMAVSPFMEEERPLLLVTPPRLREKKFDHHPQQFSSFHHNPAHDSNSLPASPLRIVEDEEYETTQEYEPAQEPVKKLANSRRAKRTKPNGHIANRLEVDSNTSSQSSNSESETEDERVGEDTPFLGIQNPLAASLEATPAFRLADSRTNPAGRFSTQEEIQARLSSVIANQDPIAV
# Chain of Neurogenic locus notch homolog protein 2 (Homo sapiens) (Q04721 whole entry, looked up, canonical isoform): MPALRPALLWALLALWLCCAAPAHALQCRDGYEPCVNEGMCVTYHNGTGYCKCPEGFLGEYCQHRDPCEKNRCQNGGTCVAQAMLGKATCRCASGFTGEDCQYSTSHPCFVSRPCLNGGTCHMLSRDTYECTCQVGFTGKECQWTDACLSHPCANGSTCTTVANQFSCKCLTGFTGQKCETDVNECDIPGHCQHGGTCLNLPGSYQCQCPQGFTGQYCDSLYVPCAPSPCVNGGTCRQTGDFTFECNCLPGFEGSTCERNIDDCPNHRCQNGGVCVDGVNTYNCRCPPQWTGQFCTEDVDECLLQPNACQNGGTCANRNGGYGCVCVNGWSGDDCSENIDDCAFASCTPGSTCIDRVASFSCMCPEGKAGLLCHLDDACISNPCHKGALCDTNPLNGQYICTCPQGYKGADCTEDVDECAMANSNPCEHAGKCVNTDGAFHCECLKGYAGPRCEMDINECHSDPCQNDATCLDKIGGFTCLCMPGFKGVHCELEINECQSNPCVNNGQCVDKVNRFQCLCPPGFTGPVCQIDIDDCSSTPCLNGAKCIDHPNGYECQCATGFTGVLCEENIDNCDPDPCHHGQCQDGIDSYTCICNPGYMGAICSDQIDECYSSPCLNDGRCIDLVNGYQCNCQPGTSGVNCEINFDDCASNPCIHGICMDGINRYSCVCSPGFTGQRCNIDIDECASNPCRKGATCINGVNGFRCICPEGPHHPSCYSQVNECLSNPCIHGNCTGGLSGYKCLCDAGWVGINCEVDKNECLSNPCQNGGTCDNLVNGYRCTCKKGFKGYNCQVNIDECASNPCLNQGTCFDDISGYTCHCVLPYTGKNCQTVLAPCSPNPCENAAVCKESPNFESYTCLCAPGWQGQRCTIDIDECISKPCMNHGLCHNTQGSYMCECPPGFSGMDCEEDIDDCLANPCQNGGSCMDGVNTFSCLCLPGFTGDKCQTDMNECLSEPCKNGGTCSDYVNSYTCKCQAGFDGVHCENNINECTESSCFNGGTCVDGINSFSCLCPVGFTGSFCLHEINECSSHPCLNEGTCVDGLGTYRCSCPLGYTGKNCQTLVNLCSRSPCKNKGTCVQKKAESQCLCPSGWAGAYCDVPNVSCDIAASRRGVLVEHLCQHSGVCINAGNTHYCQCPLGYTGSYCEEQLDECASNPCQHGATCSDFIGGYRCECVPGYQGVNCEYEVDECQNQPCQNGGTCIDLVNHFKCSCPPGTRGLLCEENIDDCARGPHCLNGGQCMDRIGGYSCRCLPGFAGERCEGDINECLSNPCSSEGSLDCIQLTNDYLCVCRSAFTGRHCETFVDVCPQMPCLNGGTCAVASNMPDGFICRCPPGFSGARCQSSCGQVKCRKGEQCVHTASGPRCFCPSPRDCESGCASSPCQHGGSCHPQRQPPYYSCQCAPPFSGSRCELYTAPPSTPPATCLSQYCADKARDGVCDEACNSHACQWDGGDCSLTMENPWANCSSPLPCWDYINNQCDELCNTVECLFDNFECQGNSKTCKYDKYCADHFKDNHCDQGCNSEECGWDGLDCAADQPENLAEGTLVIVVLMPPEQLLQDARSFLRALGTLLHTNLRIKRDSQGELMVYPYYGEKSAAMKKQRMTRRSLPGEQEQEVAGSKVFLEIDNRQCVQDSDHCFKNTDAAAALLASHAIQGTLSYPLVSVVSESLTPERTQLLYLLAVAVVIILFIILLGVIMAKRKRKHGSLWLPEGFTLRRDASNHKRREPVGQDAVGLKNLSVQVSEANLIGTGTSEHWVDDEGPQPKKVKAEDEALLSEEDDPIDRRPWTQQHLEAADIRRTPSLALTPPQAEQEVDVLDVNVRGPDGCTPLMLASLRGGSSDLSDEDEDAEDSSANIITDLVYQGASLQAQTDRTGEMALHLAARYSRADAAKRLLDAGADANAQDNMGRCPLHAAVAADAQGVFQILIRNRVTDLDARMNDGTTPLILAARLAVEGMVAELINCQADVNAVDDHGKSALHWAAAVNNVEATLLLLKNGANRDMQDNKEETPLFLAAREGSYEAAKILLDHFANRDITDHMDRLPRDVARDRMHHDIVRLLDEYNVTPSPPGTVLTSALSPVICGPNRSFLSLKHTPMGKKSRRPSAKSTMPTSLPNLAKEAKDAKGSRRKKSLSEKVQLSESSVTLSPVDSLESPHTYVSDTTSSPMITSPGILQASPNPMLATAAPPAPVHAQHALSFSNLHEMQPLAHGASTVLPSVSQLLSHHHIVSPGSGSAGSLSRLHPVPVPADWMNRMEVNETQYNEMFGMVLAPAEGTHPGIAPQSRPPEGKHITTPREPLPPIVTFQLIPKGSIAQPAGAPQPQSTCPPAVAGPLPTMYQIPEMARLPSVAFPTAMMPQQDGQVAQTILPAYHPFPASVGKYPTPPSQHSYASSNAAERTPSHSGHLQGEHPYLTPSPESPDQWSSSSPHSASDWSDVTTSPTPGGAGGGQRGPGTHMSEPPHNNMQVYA
SMILES,composite z-score [1],composite z-score [2],composite z-score [3],composite z-score [4],composite z-score [5],composite z-score [6],composite z-score [7],z-score [8],composite z-score [9],composite z-score [10],composite z-score [11],z-score [12],z-score [13],z-score [14],composite z-score [15],z-score [16],composite z-score [17],composite z-score [18],composite z-score [19],composite z-score [20]
CCCCC(=C=CC[C@@H](O)c1ccccc1OCCO)CCO,-0.347,0.163,-0.0367,0.352,-0.333,0.991,0.479,0.0128 (inactive),0.0797,-0.236,-0.144,0.598 (inactive),-0.424 (inactive),-0.374 (inactive),1.06,0.205 (inactive),-0.192,0.201,-0.0525,-0.199
CC(C)(C)OC(=O)CC[C@]1(C(=O)O)N=C(c2ccc(OCCCO)cc2)O[C@H]1c1ccccc1N=[N+]=[N-],1.1,0.236,0.441,0.448,0.984,1.35,1.14,5.5 (inactive),2.04,1.24,0.938,0.0071 (inactive),0.179 (inactive),-0.668 (inactive),3,-0.0096 (inactive),1.1,0.189,0.41,0.285
C=CCNC(=O)[C@@H]1[C@H]2C(=O)O[C@H](c3ccccc3)[C@H](c3ccccc3)N2[C@H](c2ccc(OCCO)cc2)[C@@]12C(=O)Nc1ccc(C#Cc3ccc(OC)cc3)cc12,-0.175,1.14,0.0969,0.73,1.41,1.24,1.18,0.994 (inactive),0.4,0.283,1.55,2.34 (inactive),0.961 (inactive),4.49 (inactive),2.48,0.838 (inactive),0.182,1.22,1.08,0.116
O=C1O[C@H](c2ccccc2)[C@H](c2ccccc2)N2[C@H]1[C@@H](C(=O)O)[C@]1(C(=O)Nc3ccc(C#CCCO)cc31)[C@H]2c1ccc(O)cc1,1.32,0.502,0.0248,-0.0925,-0.665,0.957,0.708,0.482 (inactive),0.481,0.437,-0.685,0.396 (inactive),-0.228 (inactive),0.385 (inactive),0.782,1.57 (inactive),0.541,-0.228,-0.557,0.186
COC(=O)[C@@]1(Cc2ccccc2)[C@H]2c3cc(C(=O)N(C)C)n(CCSCCO)c3C[C@H]2CN1C(=O)c1ccccc1,-0.303,1.07,0.0413,0.689,1.17,1.28,1.24,1.27 (inactive),0.335,0.347,-0.0249,-0.177 (inactive),0.536 (inactive),-0.694 (inactive),3.09,-0.842 (inactive),0.172,-0.411,-0.0488,0.0239
C=CCC(OC(C)=O)[C@@H]1[C@@H](N(Cc2ccc(-c3ccccc3)cc2)C(=O)Cc2ccc(F)cc2)c2cc(OCCCO)ccc2N1C(=O)c1ccc(-c2ccccc2)cc1 (stereo not given in full),0.124,0.143,-0.0145,-0.0694,-0.305,-0.23,-0.937,-0.432 (inactive),0.0621,-0.0994,-0.838,-2.19 (inactive),-0.379 (inactive),-0.694 (inactive),-0.404,0.996 (inactive),0.0631,-0.237,-0.239,-0.0372
COC(=O)[C@@]1(Cc2ccccc2)[C@H]2c3cc(C(=O)N4CCCC4)n(Cc4cccc5ccccc45)c3C[C@H]2CN1C(=O)c1ccccc1,1.79,0.0848,0.705,0.913,1.63,1.49,1.21,-0.165 (inactive),2.03,0.869,-1.59,0.506 (inactive),1.56 (inactive),1.43 (inactive),2.54,-0.395 (inactive),1.29,-0.685,0.943,0.891
COC(=O)[C@@]1(Cc2ccc(OC)cc2)[C@H]2c3cc(C(=O)N(C)C)n(CCN4CNCC4=O)c3C[C@H]2CN1C(=O)c1ccccc1,0.39,1.47,0.0432,-0.0075,1.27,1.51,1.3,0.124 (inactive),0.384,0.983,-1.13,-0.693 (inactive),0.687 (inactive),-0.567 (inactive),0.324,0.288 (inactive),-0.0877,0.788,-0.325,0.107
O=C(c1ccccc1)N1Cc2ccccc2[C@@H]2OC(c3ccc(OCCCO)cc3)=N[C@]2(Cc2ccccc2)C1=O,-0.0231,0.483,0.0462,0.158,0.649,1.32,1.24,-1.05 (inactive),-0.171,-0.208,1.2,-0.756 (inactive),0.833 (inactive),4.11 (inactive),3.13,-0.0783 (inactive),0.0337,1.05,1.1,-0.0187
C=C(CCCC)C(=O)CC[C@H](OC(=O)c1cccnc1)c1ccccc1OCCO,0.453,0.657,-0.0573,0.726,-0.261,-0.113,0.22,1.28 (inactive),0.0241,0.0505,0.449,-2.23 (inactive),-2.01 (inactive),-1.34 (inactive),-0.0709,0.576 (inactive),-0.19,0.282,0.214,-0.0656
C[N+](C)(C)CCCCNC(=O)[C@H]1C[C@H]2C(=O)N[C@@H](Cc3ccccc3)C(=O)N2[C@H]1c1ccc(O)cc1,0.288,0.504,-0.074,0.0806,-0.601,-0.158,1.22,0.605 (inactive),-0.0662,-0.0645,0.684,1.1 (inactive),-0.0797 (inactive),-1.15 (inactive),-0.114,0.282 (inactive),-0.108,1.69,0.471,-0.112
C=C(CCCC)C(=O)CC[C@H](OC(C)=O)c1cccc(OCCO)c1,0.137,-0.475,-0.148,-0.177,-1.47,-0.331,-0.159,0.818 (inactive),-0.463,-0.137,0.554,0.292 (inactive),-1.84 (inactive),-0.303 (inactive),-0.348,0.787 (inactive),-0.215,-0.848,-0.216,-0.363
COCCOC(=O)N1C(=O)[C@@]2(c3ccccc31)[C@H](c1ccccc1OCCO)N1[C@H](c3ccccc3)[C@H](c3ccccc3)OC(=O)[C@H]1[C@@H]2C(=O)Nc1nc2ccccc2s1,-0.223,1.03,0.0186,1.11,1.02,0.961,1.21,-1.02 (inactive),0.215,0.0274,1.56,1.68 (inactive),0.981 (inactive),4.61 (inactive),2.25,2.25 (inactive),-0.0285,1.47,1.09,-0.0244
C=CCOC(=O)[C@H]1[C@@H]2C(=O)O[C@@H](c3ccccc3)[C@@H](c3ccccc3)N2[C@@H](c2ccc(OCCOC(=O)[C@H]3C[C@H]4C(=O)N5CCC[C@H]5C(=O)N4[C@H]3c3ccc(O)cc3)cc2)[C@]12C(=O)Nc1ccc(I)cc12,2.15,2.13,0.555,0.791,1.71,2.72,1.44,-0.269 (inactive),2.72,2.39,1.53,-0.324 (inactive),-1.65 (inactive),0.0891 (inactive),3.64,1.07 (inactive),1.46,2,1.05,0.993
CC(C)(C)OC(=O)CC[C@@]1(C(=O)NCC(O)CO)N=C(c2ccc(OCCCO)cc2)O[C@@H]1c1ccccc1N=[N+]=[N-] (stereo not given in full),0.119,1.11,0.0599,0.559,1.2,1.97,1.17,2.43 (inactive),0.552,-0.0618,1.54,1.17 (inactive),-1.74 (inactive),4.99 (inactive),3.76,1.26 (inactive),0.247,1.04,0.626,0.0773
O=C1O[C@H](c2ccccc2)[C@H](c2ccccc2)N2[C@H]1[C@@H](C(=O)NC[C@H](O)c1ccccc1)[C@]1(C(=O)Nc3ccccc31)[C@H]2c1ccc(OCCO)cc1,0.0809,0.267,-0.039,0.345,0.404,1.05,1.21,1.8 (inactive),0.368,0.0551,1.58,2.12 (inactive),1.93 (inactive),5.07 (inactive),2.39,-0.965 (inactive),-0.147,0.234,0.797,-0.0244
[N-]=[N+]=Nc1ccccc1[C@H]1OC(c2ccc(OCCCO)cc2)=N[C@@]1(Cc1ccccc1)C(=O)O,0.0481,0.466,0.0363,0.641,1.05,1.69,1.3,1.02 (inactive),0.693,-0.374,1.3,0.206 (inactive),-0.329 (inactive),-1.06 (inactive),3.3,0.355 (inactive),-0.0152,0.875,1.11,-0.0351
C=CCOC(=O)[C@@H]1[C@H]2C(=O)O[C@H](c3ccccc3)[C@H](c3ccccc3)N2[C@H](c2ccc(OCCOC(=O)[C@@H]3C[C@@H]4C(=O)N[C@@H](CCCCN(C)C)C(=O)N4[C@@H]3c3ccc(O)cc3)cc2)[C@@]12C(=O)Nc1ccc(I)cc12,-0.317,0.25,-0.0216,0.347,1.2,1.11,1.2,0.0976 (inactive),0.171,-0.108,1.51,0.767 (inactive),-0.858 (inactive),1.51 (inactive),2.95,-0.907 (inactive),-0.119,1.24,1.11,0.0727
COC(=O)[C@@]1(Cc2ccc(F)cc2)[C@H]2c3cc(C(=O)N4CCCC4)n(Cc4ccc(C)o4)c3C[C@H]2CN1C(=O)c1ccccc1,0.285,0.145,0.157,0.883,1.53,0.714,1.14,1.62 (inactive),1.29,0.2,0.812,-0.849 (inactive),-0.0545 (inactive),0.0836 (inactive),2.88,-0.673 (inactive),0.381,1.2,0.556,0.277
